# Structures can show the parent of a compound that is named as a salt. Unmarked numbers belong to inactive results.
# Tested on: NCI-H1688
# Experiment: inhibition of cell viability relative to untreated control (fraction); higher = stronger growth inhibition, active = 0.5 or more
# Conditions: 30 µM; 24 h
# Procedure, shortened: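 Compounds from a natural compound library (TargetMol) were tested at 30 µM on NCI-H1688 small cell lung cancer cells for 24 h at 37°C under 5% CO2. Cell Counting Kit-8 absorbance at 450 nm, read in triplicate, gave the viability. The values express inhibition of cell viability as a fraction relative to untreated cells.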
row,Structure (SMILES),inhibition of cell viability
1,COc1cc(C=O)ccc1O [Vanillin],0.219
2,CC(C)=CCC[C@](C)(O[C@@H]1O[C@H](CO[C@@H]2O[C@H](CO)[C@@H](O)[C@H](O)[C@H]2O)[C@@H](O)[C@H](O)[C@H]1O)[C@H]1CC[C@]2(C)[C@@H]1[C@H](O)C[C@@H]1[C@@]3(C)CC[C@H](O[C@@H]4O[C@H](CO)[C@@H](O)[C@H](O)[C@H]4O[C@@H]4O[C@H](CO)[C@@H](O)[C@H](O)[C@H]4O)C(C)(C)[C@@H]3CC[C@]12C [Ginsenoside Rb1],-0.0384
3,C[C@@H]1C(=O)O[C@H]2C[C@@]34[C@H]5C[C@@H](C(C)(C)C)[C@]36[C@@H](OC(=O)[C@@H]6O)O[C@@]4(C(=O)O5)[C@]21O [Ginkgolide A],-0.028
4,CC(C)=CCC/C(C)=C/CC/C(C)=C/CC/C(C)=C/CC1=C(C)C(=O)c2ccccc2C1=O [Menatetrenone],-0.0024
5,Cc1nc(C)c(C)nc1C [Ligustrazine hydrochloride],-0.157
6,C[C@]12CCC(=O)C=C1CC[C@@H]1[C@@H]2CC[C@@]2(C)[C@H]1CC[C@]2(O)C(=O)CO [Cortodoxone],-0.112
7,C=C(NC(=O)C(=C)NC(=O)c1csc(C2=N[C@@H]3c4csc(n4)[C@H]4NC(=O)c5csc(n5)[C@H]([C@](C)(O)[C@@H](C)O)NC(=O)[C@H]5CSC(=N5)/C(=C/C)NC(=O)[C@H]([C@@H](C)O)NC(=O)c5csc(n5)[C@]3(CC2)NC(=O)[C@H](C)NC(=O)C(=C)NC(=O)[C@H](C)NC(=O)[C@H]([C@@H](C)CC)N[C@@H]2C=Cc3c([C@H](C)O)cc(nc3[C@H]2O)C(=O)O[C@@H]4C)n1)C(N)=O [Thiostrepton],0.943 (active)

# — the supplement of paper PMC11634586
